In all, about 330,000 compounds went through this assay and about 1,900 (0.58%) were called active. About 4% were inconclusive and are not listed. No stated cut-off is given here; in the data, inconclusive means inhibition above about 70% without an active follow-up result; inactive means below that. Not all results are given here. Measured potencies and affinities stand elsewhere.

Results on 58 compounds are retold here after PubChem BioAssay AID449762 (Southern Research Specialized Biocontainment Screening …, 2010).

This assay is described as follows: M. tuberculosis growth inhibition, HTS (AID 449762).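 Further: bacterial growth assessed after seven days of incubation.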 As to conditions: M. tuberculosis H37Rv growth inhibition, 7H9 media; at 25 µM; stronger effect = higher value.
As usually defined, the inhibition is the relative decrease from the control value, in per cent. In the case of `N#C[C@@H]1[C@@H]2C(=O)N(c3ccc4c(c3)OCCO4)C(=O)[C@@H]2C2c3ccccc3C=CN21` (stereo partly drawn), the inhibition is -6.97% (inactive).

With `CCn1c(SCC(=O)Nc2cc(C(C)(C)C)nn2-c2ccccc2)nnc1-c1cccs1`, the inhibition is -2.18% (inactive).

Regarding `COc1cccc(N2CCN(C(=O)CCCCCNc3nc(=S)[nH]c4ccccc34)CC2)c1`, the inhibition is 13.8% (inactive).

Consider `O=C(C1CCC(CNc2nc(=S)[nH]c3ccccc23)CC1)N1CCN(c2ccccn2)CC1` (stereo not drawn), for which the inhibition is 6.46% (inactive).

As to `CCOC(=O)c1ccc(-c2c(-c3ccccc3OC)sc3cc4c(cc23)OCO4)cc1F`, the inhibition is 6.83% (inactive).

For `O=C(Cc1c(F)cccc1Cl)Nc1ccc(S(=O)(=O)N2CCOCC2)cc1`, the inhibition was -7.05% (inactive).

For `CCOC(=O)CNC(=O)CNC(=O)c1nn(-c2ccc(OC)c(OC)c2)c(=O)c2ccccc12`, the inhibition was 23.4% (inactive).

For the compound `CCOC(=O)N1CCN(C(=O)CNC(=O)c2nn(-c3ccc(OC)c(Cl)c3)c(=O)c3ccccc23)CC1`, the inhibition was 7.01% (inactive).

For `O=C(c1ccccc1N(Cc1ccccc1)S(=O)(=O)c1ccccc1)N1CCOCC1`, the inhibition was -3.28% (inactive).

As for `Cn1c(=O)n(C)c2cc(NC(=O)COc3ccc(F)cc3)ccc21`, the inhibition is -1.78% (inactive).

With `O=C1CCN(CCc2ccccc2)CCN1[C@H](CSc1ccccc1)c1ccccc1`, the inhibition is 21.9% (inactive).

Take `CC(O)CNc1nc2sc3c(c2c(=O)n1CCc1ccccc1)CCCCC3` (stereo not drawn): the inhibition is -3.46% (inactive).

With `c1ccc2c(c1)ncn2-c1ncnc2sc3c(c12)CCCC3`, the inhibition is 7.95% (inactive).

As to `O=C(COc1ccccc1Cl)Nc1ccc2c(c1)C(=O)NC2=O`, the inhibition was -3.92% (inactive).

Take `CCOC(=O)COc1ccc2c(c1)C(=O)CC(C)(C)O2`: the inhibition is 54.7% (inactive).

As for `CC1(C)CC(=O)c2cc(OCC(=O)NCc3cccnc3)ccc2O1`, the inhibition is -4.88% (inactive).

Turning to `COc1ccc2c(c1OC)C(=O)N1C2SC(C)(C)[C@H]1C(=O)NC(C)C` (stereo partly drawn), the inhibition is -6.91% (inactive).

Take `COc1ccc(-c2cc3nc[nH]c(=O)c3s2)cc1`: the inhibition was 65.4% (inactive).

As for `COc1ccc(-c2cc3nc(C)n(N)c(=O)c3s2)cc1`, the inhibition was -2.06% (inactive).

As to `COc1ccc(CC(=O)Nc2nc(C)cs2)cc1OC`, the inhibition was 0.84% (inactive).

As for `O=C(C1CCC(=O)N(C2CCCCCC2)C1)N1CCN(c2ccccc2Cl)CC1` (stereo not drawn), the inhibition is 1.52% (inactive).

`Cc1ccccc1N1CCN(C(=O)C2CCC(=O)N(C3CCCC3)C2)CC1` (stereo not drawn): the inhibition is 2.89% (inactive).

On to `CN(C)S(=O)(=O)c1ccc(C(=O)/C=C/c2cccnc2)cc1`, for which the inhibition was 18.5% (inactive).

In the case of `Cc1ccc(OCCCN2C(=O)C(=O)c3cccc(C)c32)cc1`, the inhibition was 9.09% (inactive).

As to `Cc1cccc2c1N(CCOc1ccc(C(C)(C)C)cc1)C(=O)C2=O`, the inhibition was 4.9% (inactive).

`COc1ccc(N2CCN(C(=O)CCc3nnc4ccc(N5CCOCC5)nn34)CC2)cc1`: the inhibition is -1.82% (inactive).

Turning to `CCOc1cc(N)c(Cl)cc1C(=O)NCC1CN(Cc2ccc(F)cc2)CCO1` (stereo not drawn), the inhibition was -1.66% (inactive).

For the compound `COc1cc(N)c(Cl)cc1C(=O)NC1CN2CCC1CC2` (stereo not drawn), the inhibition is 4.28% (inactive).

Regarding `COc1ccc(S(=O)(=O)N2CCOC2CNC(=O)C(=O)NCc2ccco2)cc1` (stereo not drawn), the inhibition was 0.26% (inactive).

For `CCC(C)Nc1nc(Cl)nc(NCCOc2ccccc2)n1` (stereo not drawn), the inhibition was 5.37% (inactive).

As for `O=C(CCC(=O)N(CC(=O)NC1CCCCC1)CC1CCCO1)Nc1nccs1` (stereo not drawn), the inhibition is -1.08% (inactive).

Turning to `O=C(Nc1cccnc1Cl)c1cc(-c2ccc(Cl)cc2)on1`, the inhibition was 5.26% (inactive).

In the case of `Cc1c(Cl)cccc1NC(=O)c1cc(-c2ccco2)on1`, the inhibition is 3.35% (inactive).

In the case of `O=[N+]([O-])c1ccc(-c2cnc(SCc3ccccc3Cl)[nH]2)cc1`, the inhibition was -2.76% (inactive).

In the case of `COc1ccccc1CSc1ncc(-c2ccc([N+](=O)[O-])cc2)[nH]1`, the inhibition was -2.06% (inactive).

For the compound `COCC(=O)N1CCC(Oc2cccc(C(=O)NCc3ccccn3)c2)CC1`, the inhibition was -0.85% (inactive).

Consider `CCCCN1C(=O)/C(=C2/C=CC=CN2C)SC1=S`, for which the inhibition was -5.48% (inactive).

Consider `O=C(O)CCN1C(=O)C(=C2CCCCCC2)SC1=S`, for which the inhibition is -3.58% (inactive).

Take `CCCCn1nc2cc(C(=O)NCc3ccc(OC(F)(F)F)cc3)ccc2c1OC`: the inhibition is 6.36% (inactive).

For the compound `O=C(NN1CCOCC1)C12CC3CC(CC(C3)C1)C2`, the inhibition is -3.63% (inactive).

For the compound `COc1ccc2c3c([nH]c2c1)[C@H]1C[C@H]2[C@H](C[C@@H](O)[C@H](OC)[C@H]2C(=O)O)CN1CC3`, the inhibition is 1.26% (inactive).

In the case of `COc1ccc2c3c([nH]c2c1)C1CC2C(CC(O)C(OC)C2C(=O)O)CN1CC3` (stereo not drawn), the inhibition was -4.38% (inactive).

On to `C=Cn1nc(C)c2ccccc2c1=O`, for which the inhibition was -3.9% (inactive).

As to `COC(=O)c1cc(=O)n(Cc2ccc(F)cc2)c(=Nc2ccccc2)s1`, the inhibition is 4.7% (inactive).

`COC(=O)c1cc(=O)n(CCc2ccccc2)c(=Nc2ccc(F)cc2)s1`: the inhibition is 4.1% (inactive).

`COc1cccc(NC(=O)[C@H](CC(C)C)NC(=O)N2CCn3c2nc2ccccc23)c1`: the inhibition is 11.4% (inactive).

`NC(=O)[C@H](Cc1cc2ccccc2s1)NC(=O)[C@@H]1CC2(CC(c3cccc(NC(=O)[C@@H]4CCC(=O)N4)c3)=NO2)CN1C(=O)c1ccccc1` (stereo partly drawn): the inhibition is -4.74% (inactive).

With `NC(=O)C1CCN(CCCNC2CC(=O)N(Cc3ccc(N4CCCC4=O)cc3)C2=O)CC1` (stereo not drawn), the inhibition was -6.69% (inactive).

Take `Nc1cc(C(=O)OCC(=O)NNC(=O)c2ccccc2)ccc1Cl`: the inhibition is 35.4% (inactive).

On to `Nc1cc(C(=O)OCC(=O)NNC(=O)c2ccccc2F)ccc1Cl`, for which the inhibition was 25.6% (inactive).

As to `CCOc1cc(Cl)c(CNCCCN2CCOCC2)cc1OC`, the inhibition is 5.34% (inactive).

With `CCOC(=O)c1c(C)[nH]c(C(=O)COC(=O)c2cc(C)oc2C)c1C`, the inhibition was -7.77% (inactive).

Regarding `N#Cc1ccc(-c2ccc3c(c2)OCO3)nc1SCC(=O)OCc1ccccc1`, the inhibition is -7.31% (inactive).

Turning to `COc1ccc(-c2ccc(C#N)c(SCC(=O)NCCc3ccccc3)n2)cc1OC`, the inhibition is 8.95% (inactive).

For the compound `S=C(NC1CCCCC1)N1CCN(Cc2ccccc2Cl)CC1`, the inhibition was 1.74% (inactive).

On to `COc1ccc2c(COC(=O)CCS(=O)(=O)c3ccccc3)cc(=O)oc2c1`, for which the inhibition was -17.5% (inactive).

As to `O=c1[nH]c(CSc2ccccn2)nc2ccccc12`, the inhibition is 3.19% (inactive).

Consider `Cn1c(SCc2nc3ccccc3c(=O)[nH]2)nc2ccccc21`, for which the inhibition was 1.19% (inactive).
